Reference: PubChem BioAssay (NCI)
This is part of a sample that, as a whole, favours compounds with a hit. Of some 83,000 tested, about 20% had one in any assay.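 Compound tested at a single concentration for 48 hours in 96-well plates; a percent growth value below 10 was scored as active.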 Unmarked numbers belong to inactive results. Active and inactive are the calls of the source.

Test system: IGROV1 ovarian
Assay: NCI-60 one-dose screen, 48 h (100 = growth as untreated, 0 = no growth, -100 = all killed)
Settings: 10 µM unless noted

Row | SMILES | growth
1 | O=C(NCCCN1CCOCC1)c1cccc(N2C(=O)/C(=C/c3ccc(F)cc3)SC2=S)c1 | 90.7%
2 | CC(C)NC1CCC(Nc2ccnc3cc(Cl)ccc23)CC1 (stereo not drawn) | 109%
3 | Fc1ccc(-c2nn(-c3ccccc3)cc2-c2nc3ccccc3o2)cc1 | 82.1%
4 | COc1ccc(C/C(C)=C(/c2ccc(OCCN3CCCCC3)cc2)c2ccc(OC(=O)NCc3ccccc3)cc2)cc1 | -71.1% (active)
5 | Cn1cc(-c2nonc2-c2c[nH]c3ccc(Br)cc23)c2cc(Br)ccc21 | 59%
6 | Cn1c(=O)c2c(nc(NC3=NS(=O)(=O)c4ccccc43)n2CC(=O)N2CCc3ccccc32)n(C)c1=O | 94.7%
7 | Clc1ccc(Nc2nnc(COc3ccccc3)c3ccccc23)cc1 | 16.1%
8 | O=[N+]([O-])c1ccc(S(=O)(=O)N2CCN(C3=NS(=O)(=O)c4ccccc4N3c3ccccc3)CC2)cc1 | 97%
9 | CCNC(=O)c1[nH]cc(-c2ccccc2)c1-c1cc(OC)c2c(c1OC)OCO2 | 88.5%
10 | COCCn1c(-c2csc(-c3cn(C)c4ccc(OC)cc34)n2)cc2cccnc21 | 94.5%
11 | S=C(Nc1ccc(-c2nc(N3CCOCC3)c3cccn3n2)cc1)Nc1cccnc1 | 11%
12 | COc1cc(CNC(=O)CCCC/C=C/C(C)C)ccc1OCc1nnc(Nc2ccc([N+](=O)[O-])cc2)o1 | 53.5%
13 | N#CC1=C(c2ccc(Cl)cc2)Nc2c(c(-c3ccc(Cl)cc3)nn2-c2ccccc2)C12C(=O)Nc1ccc(Cl)cc12 (stereo not drawn) | 36.7%
